This is part of a sample that, as a whole, favours compounds with a hit. Of some 83,000 tested, about 20% had one in any assay.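 The test compound was applied at a single concentration to cells in 96-well plates for 48 hours, and percent growth was recorded.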 A number with no mark means an inactive call. Calls of active or inactive are those of the source. Rule for the calls: active = growth percent below 10; inactive = the rest.
Key:
Experiment in all cases: NCI-60 one-dose screen, 48 h (100 = growth as untreated, 0 = no growth, -100 = all killed)
Settings in all cases: 10 µM unless noted
[1] = tested on: SR leukemia
[2] = tested on: RPMI-8226 leukemia
[3] = tested on: OVCAR-8 ovarian
[4] = tested on: OVCAR-5 ovarian
[5] = tested on: OVCAR-4 ovarian
[6] = tested on: SK-OV-3 ovarian
[7] = tested on: IGROV1 ovarian
[8] = tested on: OVCAR-3 ovarian
[9] = tested on: HS 578T breast
[10] = tested on: NCI/ADR-RES ovarian
[11] = tested on: T-47D breast
[12] = tested on: BT-549 breast
[13] = tested on: MDA-MB-435 melanoma
[14] = tested on: SW-620 colon
[15] = tested on: MCF7 breast
[16] = tested on: HCT-116 colon
[17] = tested on: HCC-2998 colon
[18] = tested on: KM12 colon
[19] = tested on: MDA-MB-468 breast

Row | SMILES | growth [1] | growth [2] | growth [3] | growth [4] | growth [5] | growth [6] | growth [7] | growth [8] | growth [9] | growth [10] | growth [11] | growth [12] | growth [13] | growth [14] | growth [15] | growth [16] | growth [17] | growth [18] | growth [19]
1 | Cc1nn(-c2ccccc2)c2ncn(CC(=O)N/N=C/c3ccccc3O)c(=O)c12 | 13.3% | 45.4% | 19.7% | 63.2% | 39.4% | 37.7% | 40.6% | 18% | 54.9% | 23.3% | 22.9% | 56.5% | 64.1% | 43.5% | 16.3% | 18.5% | 36.2% | 25.8% | 10.9%
2 | CNS(=O)(=O)N1CCc2c(Br)c3c(c(OC)c2C1CCc1ccccc1)OCO3 (centres undefined) | 4.75% (active) | 2.66% (active) | 9.92% (active) | -40% (active) | -2.26% (active) | 16.2% | -6.68% (active) | -48.8% (active) | -22.4% (active) | -10.9% (active) | 6.69% (active) | -68.8% (active) | -67.9% (active) | 8.53% (active) | -22.3% (active) | -16.8% (active) | -12.7% (active) | 2.02% (active) | -63.1% (active)
3 | O=C(Cn1c(/C=C/c2ccc([N+](=O)[O-])cc2)nc2ccccc2c1=O)Nc1ccccc1 | 88.1% | 93.8% | 65.8% | 80% | 56.8% | 71.9% | 74.6% | 81.4% | 54.2% | 54% | 79.9% | 63.1% | 91% | 83.6% | 78.5% | 61.2% | 79.8% | 77.3% | 45.4%
4 | NC(=O)c1ccc(-c2ccc3ncnc(N4CCc5cc(F)c(Cl)cc54)c3c2)cn1 | 15.2% | 48.5% | 71.1% | 73.5% | 88.7% | 101% | 2.18% (active) | 64.8% | 55.4% | 74.6% | 28% | 61.1% | 95.9% | 94.2% | 37.7% | 63.6% | 89.7% | 96.1% | -7.37% (active)
5 | O=C(N=Nc1c(O)[nH]c2ccc(Cl)cc12)c1ccc2nc(-c3ccc(Cl)cc3)[nH]c2c1 | 10.6% | 77.8% | -34.8% (active) | 36.2% | -3.41% (active) | 42% | -11.1% (active) | -5.16% (active) | 12.2% | 94.7% | -2.02% (active) | 49% | -32.9% (active) | 3.1% (active) | 1.03% (active) | 9.89% (active) | -34.6% (active) | 42.3% | -80.7% (active)
6 | Cc1ccc(C(=O)Nc2ccc(-n3ccnc3)c(C(F)(F)F)c2)cc1C#Cc1cnc2cccnn12 | 13.8% | -4.27% (active) | 18.6% | 39.8% | 13.6% | 48% | 20% | 45.4% | -7.38% (active) | 24.7% | -13.3% (active) | -67.8% (active) | 11.3% | 31.2% | 25.1% | 0.409% (active) | 29.9% | 21.9% | -1.47% (active)
7 | C[C@H]1[C@@H](CC(=O)N[C@@H](Cc2coc3ccccc23)B(O)O)O[C@@H]2OC3(C)CC[C@H]4[C@H](C)CC[C@@H]1[C@@]24O3 | 29.6% | -4.75% (active) | 47.1% | -26.1% (active) | 33% | 58.8% | 9.89% (active) | 3.84% (active) | -0.841% (active) | 19.5% | 27.1% | -72.8% (active) | -75.8% (active) | 3.32% (active) | 24.4% | -56.6% (active) | -83.1% (active) | 0.198% (active) | -49.6% (active)
8 | CCOc1ccc2[nH]c(=O)c(C(c3nnnn3CC3CCCO3)N3CCN(Cc4ccccc4)CC3)cc2c1 (centres undefined) | 111% | 99.1% | 84.2% | 97% | 94.9% | 79.3% | 84.6% | 100% | 20.1% | 90.1% | 106% | 81.7% | 99.3% | 98.8% | 92.4% | 78% | 122% | 101% | 72.4%
9 | O=C(c1ccc(Cl)cc1)C1[C@H](c2ccccc2Cl)[C@@H](c2ccccc2)NC12C(=O)Nc1ccc(Cl)cc12 (some centres undefined) | -52.8% (active) | 2.23% (active) | -76.4% (active) | -53.8% (active) | -14.4% (active) | 1.4% (active) | -42.5% (active) | -28.9% (active) | -40.4% (active) | -82.7% (active) | -71.1% (active) | -87.2% (active) | -87.5% (active) | -61.5% (active) | -37.7% (active) | -89.3% (active) | -85.6% (active) | -48% (active) | -52.5% (active)
10 | COc1ccc(OC)c(Cn2cc(C#N)c(N)c2C(=O)c2ccc(Br)cc2)c1 | 14.4% | 58% | 33.9% | 71.1% | 57.1% | 50.9% | 48.7% | 55.9% | 45.2% | 23.2% | 35.6% | -86.3% (active) | 0.655% (active) | 31.2% | 27.9% | 24.3% | 71.8% | 40% | 2.73% (active)
11 | COc1ccc(NC(=O)Cn2c(/C=C/c3cccc(OC)c3)nc3ccccc3c2=O)cc1 | 77.6% | 41.1% | 10.4% | 40% | -30.1% (active) | 44.8% | 37.7% | 28.5% | 9.48% (active) | 35.4% | -15% (active) | 73.8% | 59.1% | 41.2% | 30.4% | 13.9% | 92.5% | 82.5% | 71.4%
12 | Cc1nc2sccn2c1-c1nnc(SCc2ccccc2)o1 | 87.5% | 79.1% | 96.5% | 90.2% | 79.8% | 97.9% | 92% | 117% | 107% | 78.1% | 74.5% | 119% | 97.4% | 105% | 74.2% | 91.6% | 103% | 98.5% | 52%
13 | COc1ccc(-c2nc3ccc(-c4nnc(SCc5ccccc5)o4)cc3[nH]2)cc1OC | 56.3% | 44.5% | 6.86% (active) | 34.2% | -45.4% (active) | 62.9% | 42.8% | 10.7% | 2.46% (active) | 7.16% (active) | 32.4% | 49.7% | 40% | 15.9% | 21.7% | 8.42% (active) | 63.2% | 61.2% | 44.1%
14 | O=C1N/C(=N\c2nccs2)S/C1=C\c1ccc([N+](=O)[O-])cc1 | 25.5% | 6.29% (active) | 14.3% | 32.8% | 12.4% | 52.7% | 23.6% | 12.7% | 20.8% | 8.78% (active) | 15.2% | 35.5% | 22.2% | 20.9% | 9.68% (active) | -1.76% (active) | 22.7% | 14.2% | -14.6% (active)
15 | O=C1Nc2ccc(F)cc2/C1=C/C(=O)c1cc2ccccc2oc1=O | 42.1% | 78.8% | 105% | 113% | 89.1% | 88.7% | 105% | 85.9% | 101% | 103% | 93.4% | 116% | 103% | 20.9% | 69.4% | 88.7% | 121% | 101% | 22.3%
16 | Nc1nc2cc(-c3ccc4ncnc(NCc5ccccc5)c4c3)ccc2o1 | -44.9% (active) | 10.6% | 2.26% (active) | 22.1% | -75.2% (active) | -5.93% (active) | -68.5% (active) | -31.5% (active) | -34.8% (active) | 2.3% (active) | -53.6% (active) | -10.8% (active) | 16.7% | 24.1% | -25.6% (active) | -20% (active) | 40.3% | 25.4% | -47.5% (active)
